Screens as filed in PubChem BioAssay.
Only some compounds are listed: those with a hit (about 6% of all), similar ones and a draw of the others.
VDR inh – inhibitors of human vitamin D receptor; Potency, µM, usual class: inhibitors; VDR-SRC2-3 peptide fluorescence polarization, 2 h; P11473; AID 504847; 400,000 compounds, 0.93% hits
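Two reagent solutions held at 4 deg C in the dark were dispensed, compounds pinned at 23 nl, and the mixture incubated 2 h at room temperature. Read-out: fluorescence polarization of VDR–SRC2-3 peptide binding.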
PLK1 PBD inh – PLK1 (human) polo-box domain binding inhibition; P53350; Plk1 PBD binding of FITC phosphopeptide, fluorescence polarization; Potency, µM, usual class: inhibitors; 360,000 compounds, 2.8% hits; AID 720504; note: series mostly up to about 57 µM; nearly all actives have a fitted effect of over 65% in size
Target sequence (P53350 whole entry, looked up, the tested form may be a part): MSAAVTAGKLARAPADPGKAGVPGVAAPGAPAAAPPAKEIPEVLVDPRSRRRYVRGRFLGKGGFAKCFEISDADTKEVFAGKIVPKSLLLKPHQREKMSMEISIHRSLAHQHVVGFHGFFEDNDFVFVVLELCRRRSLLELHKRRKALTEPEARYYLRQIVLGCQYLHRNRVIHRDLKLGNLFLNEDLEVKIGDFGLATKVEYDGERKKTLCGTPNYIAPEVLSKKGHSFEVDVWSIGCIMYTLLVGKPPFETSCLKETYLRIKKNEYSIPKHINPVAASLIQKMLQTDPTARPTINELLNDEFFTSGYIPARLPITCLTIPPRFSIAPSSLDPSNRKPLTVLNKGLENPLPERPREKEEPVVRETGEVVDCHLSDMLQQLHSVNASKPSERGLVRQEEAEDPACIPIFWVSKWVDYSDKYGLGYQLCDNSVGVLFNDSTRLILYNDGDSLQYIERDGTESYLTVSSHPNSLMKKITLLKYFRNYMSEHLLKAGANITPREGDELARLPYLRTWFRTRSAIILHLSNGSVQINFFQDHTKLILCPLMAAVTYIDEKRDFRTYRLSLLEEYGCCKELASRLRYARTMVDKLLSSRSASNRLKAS
Tau FP inhib – blocks human tau fibril formation measured by polarization | P10636 | K18 P301L tau heparin fibrillization, Alexa594 FP, 6 h | Potency, µM (titrated, usually from 57.7 µM), hits mostly inhibitors | AID 1468 | 280,000 compounds, 0.39% hits; note: nearly all actives have a fitted effect of over 55% in size
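Read-out: fluorescence polarization of Alexa 594-labeled tau (0.24 uM), 555 nm excitation, 632 nm emission. Mixtures held 15 uM unlabeled K18 P301L, compound and 20 uM heparin, pH 7 acetate buffer, incubated 6 hr at 37 C.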
Tau ThT inhib – inhibitors of human tau fibril formation, thioflavin T binding | 270,000 compounds, 2.1% hits | recombinant tau K18 P301L, heparin-induced fibrillization, ThT fluorescence | P10636 | Potency, µM (doses to about 57.4 µM), hits mostly inhibitors; note: nearly all actives have a fitted effect of over 55% in size
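K18 P301L tau (15 uM + 0.24 uM Alexa 594-tagged), heparin 20 uM, NaOAc pH 7, 6 h 37 C; ThT 30 uM, 1 h RT, ex 450/em 510 nm.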
Sfp PPTase inh – Sfp phosphopantetheinyl transferase inhibition. Q9F4F7. Biochemical Sfp PPTase activity, qHTS. Potency, µM, most hits filed as inhibitors. 310,000 compounds, 3.5% hits;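 note: the enzyme is Sfp with the accession as filed and its product quenches rhodamine fluorescence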
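After 15 min at room temperature with compound, 15 nM Sfp received 5 uM rhodamine-CoA plus 12.5 uM BHQ-2-ybbR (50 mM Hepes pH 7.6, 10 mM MgCl2). Rate came from the fluorescence difference over 30 min, ex 525/em 598 nm.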
Tau fluor counter – counter-screen for tau fibril formation inhibitors | Potency, µM (highest dose often 57.7 µM) | tau K18 P301L Alexa594 fluorescence, heparin fibrillization | AID 1463 | 280,000 compounds, 0.93% hits; note: nearly all actives have a fitted effect of over 55% in size
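Human tau K18 P301L (15 uM unlabeled, 0.24 uM Alexa 594-labeled) in 100 mM sodium acetate pH 7 with 20 uM heparin, 6 hr at 37 C. ThT 30 uM added, 1 hr ambient; Alexa 594 FP and total fluorescence read at 555/632 nm.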
Numbers stand for hits; 0 = inactive; ? = inconclusive; - = no result given; [ ] = remark or other dose. Calls come from the whole dose curve; as a rule, active = well fitted curve in the direction sought with a large enough effect; inconclusive = small, poorly fitted or top-dose-only effect, or another doubt; inactive = no such curve, though single readings can be large; an effect the other way counts as inactive or inconclusive.

SMILES	VDR inh	PLK1 PBD inh	Tau FP inhib	Tau ThT inhib	Sfp PPTase inh	Tau fluor counter
COc1cccc(-n2c(=O)c3sccc3n(Cc3cc(=O)n4cc(Cl)ccc4n3)c2=O)c1	0	-	0	0	-	0
c1ccc(CN2CCN(CCOCCOc3cccc4ccccc34)CC2)cc1	0	0	0	0	50µM	0
COc1ccc(/C(C)=N/Nc2nncc3ccccc23)cc1	?	0	-	-	0	-
Cn1c2ccccc2c(=O)c2ccc(C#CC3(O)CCCCC3)cc21	0	0	-	-	0	-
O=c1[nH][nH]c2c(N=Cc3ccccc3O)ccc(F)c12	?	11µM	7.9µM	3.5µM	7.9µM	3.5µM[quencher]
COc1ccc(CNc2ncncc2-c2ccccc2C(F)(F)F)c(OC)c1	0	-	-	-	0	-
COc1cccc(N=Nc2c(=O)[nH]n3c(=O)c4c([nH]c23)CCC4)c1	0	30µM	0	7.1µM	0	0
COC(=O)c1ccccc1NC(=O)CCC(=O)N1CC(C)Oc2ccc(C)cc21 (stereo not given)	0	0	-	-	0	-
CCCCCCCCCCC[N+](C)(C)CC/C=C1/c2ccccc2Sc2ccc(Cl)cc21	0	?	-	-	40µM	-
COc1cc(N=Nc2ccc(Br)cc2)cc(C=O)c1O	-	26.7µM	-	-	-	-
Cc1cccc(OCCN2C(=O)C(=O)c3cc(C)ccc32)c1	71µM	0	0	?	0	0
COc1cc(C(C)=O)ccc1OC(=O)N1CCOCC1	-	0	-	-	-	-
Cc1ccc(C(=O)NCC(=O)OCc2cc(=O)n3c(C)csc3n2)cc1	0	-	0	0	-	0
Cc1cc(C(=O)N/N=C/c2ccc(N(C)C)o2)cs1	?	0	-	-	12.6µM	-
CN(C)c1ncc(CN2CCC(CO)(CCCc3ccccc3)CC2)s1	0	0	0	0	0	0
N#CC(C#N)=C1C=C2C=C(N3CCOCC3)CCC2CC1 (stereo not given)	71µM	0	0	?	0	0
COc1ccccc1NC(=O)c1oc2ccccc2c1NC(=O)Cc1ccccc1	0	-	0	0	-	0
CC(C)C(=O)N1CCN(C2=NS(=O)(=O)c3ccccc32)CC1	0	6.7µM	0	0	0	0
CCC1CCc2sc(C(=O)OCC(=O)N(CCOC)c3c(N)n(Cc4ccccc4)c(=O)[nH]c3=O)cc2C1 (stereo not given)	0	0	-	-	-	-
O=S(=O)(Nn1cnnc1)c1ccccc1	0	0	0	0	0	0
O=C1C(Cl)=C(N2CCOCC2)C(=O)N1c1cccc(Cl)c1	25µM	0	28µM	13µM	0	?
COCCCn1c(=O)c2ccccc2n2c(=S)[nH]nc12	0	0	-	-	79.4µM	-
Cc1cccc(/C=N/n2c(COc3ccccc3)n[nH]c2=S)c1	0	24µM	-	-	56µM	-
O=C(Oc1ccccc1)N1CCC[C@@]2(CCN(c3ccncc3)C2)C1	0	-	-	-	0	-
COc1ccccc1NS(=O)(=O)c1cccc(NC(=S)NCCN2CCOCC2)c1	0	24µM	0	0	0	0
SMILES	VDR inh	PLK1 PBD inh	Tau FP inhib	Tau ThT inhib	Sfp PPTase inh	Tau fluor counter
C=CCN(C(=O)CCC(=O)Nc1cc(C)on1)C(C(=O)NC1CCCC1)c1cccnc1 (stereo not given)	0	0	0	0	0	0
CC(C)CC(C(=O)NCC1CCN(Cc2ccc(F)cc2)CC1)N1Cc2ccccc2C1=O (stereo not given)	0	-	0	0	-	0
COc1ccc(C(=O)N[C@H](C(=O)OCCCOC(=O)[C@@H](NC(=O)c2ccc(OC)cc2)C(C)C)C(C)C)cc1	0	0	-	-	-	-
CCOC(=O)NC1(Nc2ccc(C)cc2)Oc2ccccc2O1	0	0	0	0	35µM	0
Cc1ccccc1OC(=O)n1c(=S)oc2cc(Cl)ccc21	0	13µM	0	0	0	0
Cc1ccc2oc(-c3ccc(C)c(NC(=O)/C=C/c4ccco4)c3)nc2c1	0	-	?	0	-	0
O=c1[nH]c(=S)[nH]c(-c2ccccc2)c1Cc1c(O)ccc2ccccc12	22µM	-	-	-	-	-
Cc1nnc(SCc2cc(=O)c3ccccc3[nH]2)s1	0	-	0	0	-	0
COc1ccc(OC)c(N)c1	?	0	0	?	0	?
CC1(C)CC(=O)C(c2c[nH]c3ccccc23)C(=O)C1	0	?	0	?	79µM	0
CC1CCCCN1C(=O)CNCc1ccc(F)cc1 (stereo not given)	0	0	-	-	0	-
